This note sets out measurements from the supplement of paper PMC10338343.

± gives the standard deviation. Over roughly 8,200 sequences, “pre-steady-state target cleavage rate” has its median near 0.024; the highest 2% begin near 1.3. Shown is part of a subset that was picked to be rich in the highest values.

This test has as its system MIWI (PIWIL1) piRISC loaded with L1MC piRNA (30 nt). The experiment in a line: pre-steady-state target cleavage rate (min^-1); MIWI and MILI are mouse PIWI proteins and EfPiwi is from a freshwater sponge; tags in brackets are library labels; higher = faster piRNA-guided slicing of the target. The following applies: guide: L1MC piRNA 5'p-UAACUAAAUACUAUGCAAGCUGUAGGUCCU
The protocol:
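Cleave-'n-Seq: a library of target RNAs (target site embedded in constant flanks, ACAGCATTCCGCGTTAGTGATATCCG... 5' flank; DNA-blocked outside the site) at 0.1 nM was incubated with 1 nM active mouse MILI or MIWI piRISC (synthetic 5'-monophosphorylated piRNA guide) with or without 500 nM mouse GTSF1 at 33 °C for 1 min to 16 h. Uncleaved targets were sequenced and normalised to non-target controls, and the pooled three trials were fitted to a burst-and-steady-state model to give the pre-steady-state cleavage rate (min^-1; k3 is constrained to at most 1e-4). Sequence is the target site only; target names encode pairing extent (gX:gY) and contiguous / 1-mismatch / 2-mismatch / bulge geometry. Fits with R² ≤ 0 are excluded.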

Setting [1] is: auxiliary factor: 500 nM mouse GTSF1.
Setting [2] is: auxiliary factor: none (no GTSF1).

For UCCUGGAUGUGCUAGCAUAGUAUAUAGUUA, the “pre-steady-state target cleavage rate” value under setting [1] turned out to be 0.0106 ± 0.0042.

In the case of UCCACCUACAACUUGCAUAGUAUUUAGUUA, the “pre-steady-state target cleavage rate” value is 0.869 ± 0.025 under setting [1] and 0.0505 ± 0.0067 under setting [2].

As to UGGACCUACAGCUUGGAUAGUAUUUAGAUA, the “pre-steady-state target cleavage rate” value by setting is: under setting [1], 0.427 ± 0.05; under setting [2], 0.0235 ± 0.0046.

For the sequence UCCACCUAGAGCUUGCAUAGUAUUUAGUUA, the “pre-steady-state target cleavage rate” value by setting is: under setting [1], 0.593 ± 0.06; under setting [2], 0.0282 ± 0.0051.

For the sequence UCCUGGAACAGCUUGCGUAGUAUUUAGUUA, the “pre-steady-state target cleavage rate” value stood at 1.43 ± 0.087 under setting [1] and 0.0397 ± 0.0099 under setting [2].

Regarding UCCUCCUACAGCUUGCAUAGAAAUUAGUUA, the “pre-steady-state target cleavage rate” value under setting [1] was 0.169 ± 0.019 and the “pre-steady-state target cleavage rate” value under setting [2] was 0.00268 ± 0.0024.

For the sequence UCCUGGAUGUCCUUACAUAGUAUUUAGUUA, the “pre-steady-state target cleavage rate” value reads like this: under setting [1], 0.0237 ± 0.0056; under setting [2], 0.0041 ± 0.0017.

Take ACGACGUACAGCUUGCAUAGUAUUUAGUUA: the “pre-steady-state target cleavage rate” value worked out at 1.55 ± 0.071 under setting [1] and 0.077 ± 0.013 under setting [2].

Regarding UGGACGUAGAGCUUGCAUAGUAUUUAGUUA, the “pre-steady-state target cleavage rate” value by setting is: under setting [1], 1.29 ± 0.083; under setting [2], 0.043 ± 0.0093.

UCGACCUCAGCUUGCAUAGUAUUUAGUUA: the “pre-steady-state target cleavage rate” value runs as follows: under setting [1], 1.38 ± 0.056; under setting [2], 0.064 ± 0.013.

Consider UGGACCUACACGUUGCAUAGUAUUUACAAA, for which the “pre-steady-state target cleavage rate” value under setting [1] is 0.103 ± 0.013.

Take UCGUCCUACAGCUUGCAUAGUAUUUAGUUA: the “pre-steady-state target cleavage rate” value came to 1.42 ± 0.041 under setting [1] and 0.0638 ± 0.0093 under setting [2].

Take UCCUGGAACAGCUUGCAUAGUAUAAACAAA: the “pre-steady-state target cleavage rate” value under setting [1] worked out at 0.18 ± 0.043.

In the case of UGGACCUACAGCUUGGAUAGUAUUUAGAAA, the “pre-steady-state target cleavage rate” value under setting [1] is 0.342 ± 0.047 and the “pre-steady-state target cleavage rate” value under setting [2] came out at 0.0107 ± 0.003.

Turning to UCCACCUACACCUUGCAUAGUAUAUAGUUA, the “pre-steady-state target cleavage rate” value under setting [1] amounted to 0.543 ± 0.068 and the “pre-steady-state target cleavage rate” value under setting [2] was 0.025 ± 0.0054.

As for AGGAGGUACAGCUUGCAUAGUAUUUAGAAA, the “pre-steady-state target cleavage rate” value reads like this: under setting [1], 0.324 ± 0.044; under setting [2], 0.0123 ± 0.0037.

Take UCCUCCUUCAGCAUGCAUAGUAUUUAGUUA: the “pre-steady-state target cleavage rate” value under setting [1] was determined as 1.01 ± 0.043 and the “pre-steady-state target cleavage rate” value under setting [2] amounted to 0.0155 ± 0.0034.

As to UCCUGGAGCAGCUUGCAUAGUAUUUAGUUA, the “pre-steady-state target cleavage rate” value was 1.13 ± 0.044 under setting [1] and 0.0692 ± 0.013 under setting [2].

Take UCGACCUACUGCUUGCAUACUAUUUAGUUA: the “pre-steady-state target cleavage rate” value is 0.345 ± 0.014 under setting [1] and 0.0294 ± 0.0065 under setting [2].

Consider UCGACCUUCAGCUUGCUUAGUAUUUAGUUA, for which the “pre-steady-state target cleavage rate” value runs as follows: under setting [1], 1.33 ± 0.05; under setting [2], 0.0363 ± 0.0088.

For the sequence “UCCUGGAUCAGCUUGCAUAGUAUUUAGUUA [g2:g22:cont:t1A]”, the “pre-steady-state target cleavage rate” value by setting is: under setting [1], 1.36 ± 0.054; under setting [2], 0.0516 ± 0.0097.

UGGACACUACAGCUUGCAUAGUAUUUAGUUA: the “pre-steady-state target cleavage rate” value by setting is: under setting [1], 1.04 ± 0.063; under setting [2], 0.0643 ± 0.0081.

As for UCCACCUACAGCUUGCAAAGUAUAUAGUUA, the “pre-steady-state target cleavage rate” value reads like this: under setting [1], 0.468 ± 0.045; under setting [2], 0.0135 ± 0.0031.

As for UCCUGGUUCAGCUUGCAUAGUAUUUACUUA, the “pre-steady-state target cleavage rate” value reads like this: under setting [1], 0.18 ± 0.041; under setting [2], 0.0237 ± 0.0048.

For the sequence UCCACCUACAGCUUGGAUAGUAUUUAGAUA, the “pre-steady-state target cleavage rate” value reads like this: under setting [1], 0.319 ± 0.042; under setting [2], 0.0137 ± 0.0027.

For the sequence UCCACCAACAGCUUGCUUAGUAUUUAGUUA, the “pre-steady-state target cleavage rate” value runs as follows: under setting [1], 1.31 ± 0.061; under setting [2], 0.026 ± 0.0061.

Regarding UCCACCUUCAGCUUGCAUAGUAUUUAGUUA, the “pre-steady-state target cleavage rate” value stood at 0.933 ± 0.045 under setting [1] and 0.0531 ± 0.0087 under setting [2].

Turning to UCCUGCUACAGCUUGCAUAGAUUUUAGAAA, the “pre-steady-state target cleavage rate” value under setting [1] came out at 0.00439 ± 0.0033.

On to UCCUGCUACAGCAUGCAUAGUAAUUAGUUA, for which the “pre-steady-state target cleavage rate” value reads like this: under setting [1], 0.73 ± 0.077; under setting [2], 0.00723 ± 0.0026.

For UCGACGUUCAGCUUGCAUAGUAUUUAGUUA, the “pre-steady-state target cleavage rate” value by setting is: under setting [1], 1.3 ± 0.036; under setting [2], 0.0748 ± 0.015.

As for UCGACCUACACGCUUGCAUAGUAUUUAGUUA, the “pre-steady-state target cleavage rate” value by setting is: under setting [1], 1.23 ± 0.063; under setting [2], 0.0454 ± 0.0074.

UGGACCUAACAGCUUGCAUAGUAUUUAGUUA: the “pre-steady-state target cleavage rate” value reads like this: under setting [1], 1.33 ± 0.061; under setting [2], 0.0609 ± 0.01.

For the sequence UCCUGGAUCAGCUUUGCAUAGUAUUUAGUUA, the “pre-steady-state target cleavage rate” value came to 1.05 ± 0.053 under setting [1] and 0.0153 ± 0.004 under setting [2].

Take “UGGACCUACAGCUUGCAUAGUAUUUAGUUG [g2:g29:cont:t1G]”: the “pre-steady-state target cleavage rate” value runs as follows: under setting [1], 0.456 ± 0.037; under setting [2], 0.0555 ± 0.01.

On to AGGACCUAGUGCUUGCAUAGUAUUUAGUAA, for which the “pre-steady-state target cleavage rate” value reads like this: under setting [1], 0.457 ± 0.051; under setting [2], 0.0314 ± 0.0063.

For UCGACCUACAGCUUGCAUAGUAUUUAGCUUA, the “pre-steady-state target cleavage rate” value reads like this: under setting [1], 0.375 ± 0.05; under setting [2], 0.0283 ± 0.0087.

For the sequence UCCUGGUACAGCUACCAUAGUAUUUAGUUA, the “pre-steady-state target cleavage rate” value under setting [1] worked out at 0.366 ± 0.05.

For UCCUGGUACUGCUUGCAAAGUAUUUAGUUA, the “pre-steady-state target cleavage rate” value turned out to be 0.46 ± 0.036 under setting [1] and 0.0221 ± 0.0052 under setting [2].

With UCCUGCAACAGCUUGCAAAGUAUUUAGUUA, the “pre-steady-state target cleavage rate” value amounted to 1.32 ± 0.076 under setting [1] and 0.0463 ± 0.01 under setting [2].

With UGACCUACAGCUUGCAUAGUAUUUAGUUA, the “pre-steady-state target cleavage rate” value was 1.57 ± 0.061 under setting [1] and 0.0842 ± 0.016 under setting [2].

Consider UCCUGGAUGUGCGUUGCAUAGUAUUUAGUUA, for which the “pre-steady-state target cleavage rate” value runs as follows: under setting [1], 0.28 ± 0.032; under setting [2], 0.00987 ± 0.0029.

For the sequence UGGUCCUUCAGCUUGCAUAGUAUUUAGUUA, the “pre-steady-state target cleavage rate” value stood at 1.22 ± 0.059 under setting [1] and 0.0643 ± 0.011 under setting [2].

As to UCCUGGAUCUGCAUGCAUAGUAUUUAGUUA, the “pre-steady-state target cleavage rate” value came to 0.204 ± 0.024 under setting [1] and 0.00439 ± 0.002 under setting [2].

Take UCCUGGUACAGCUUGCAUAGUAUUUUGAUA: the “pre-steady-state target cleavage rate” value under setting [1] was 0.166 ± 0.031 and the “pre-steady-state target cleavage rate” value under setting [2] is 0.00994 ± 0.0034.

In the case of AGGACCUACUGCUUCCAUAGUAUUUAGUUA, the “pre-steady-state target cleavage rate” value came out at 0.069 ± 0.011 under setting [1] and 0.00657 ± 0.0012 under setting [2].

With UCGACGAUCAGCUUGCAUAGUAUUUAGUAA, the “pre-steady-state target cleavage rate” value by setting is: under setting [1], 1.05 ± 0.063; under setting [2], 0.048 ± 0.011.

With UGGAACCUACAGCUUGCAUAGUAUUUAGUUA, the “pre-steady-state target cleavage rate” value reads like this: under setting [1], 1.41 ± 0.1; under setting [2], 0.0747 ± 0.016.

For the sequence UCCUCCUAACAGCUUGCAUAGUAUUUAGUUA, the “pre-steady-state target cleavage rate” value under setting [1] came out at 0.591 ± 0.025 and the “pre-steady-state target cleavage rate” value under setting [2] worked out at 0.0508 ± 0.0092.

As for UCCUGCUACAGCUUGCAAAGUAUUUAGUUA, the “pre-steady-state target cleavage rate” value by setting is: under setting [1], 0.619 ± 0.037; under setting [2], 0.03 ± 0.0055.

Take UCCACCUACGGCUUGCAUAGUAUUUAGUUA: the “pre-steady-state target cleavage rate” value is, setting by setting: under setting [1], 0.921 ± 0.074; under setting [2], 0.0494 ± 0.01.

In the case of UCCUGCUACAGCUUGCAUAGUAUUUAGUCUA, the “pre-steady-state target cleavage rate” value runs as follows: under setting [1], 0.156 ± 0.025; under setting [2], 0.00747 ± 0.0028.

For UCCUGGACCAGCUUGCAUAGUAUUUAGUUA, the “pre-steady-state target cleavage rate” value is, setting by setting: under setting [1], 0.915 ± 0.048; under setting [2], 0.0367 ± 0.0074.

In the case of UCCAGCUACAGCUUGCAUAGUAUUUAGUUA, the “pre-steady-state target cleavage rate” value worked out at 0.682 ± 0.042 under setting [1] and 0.0438 ± 0.0056 under setting [2].

Turning to UCGACCUACAGCUUGGUUAGUAUUUAGAAA, the “pre-steady-state target cleavage rate” value under setting [1] stood at 0.224 ± 0.04.

On to UGGACCUACAGCUUGCAUAGCAUUUAGUUA, for which the “pre-steady-state target cleavage rate” value stood at 0.379 ± 0.025 under setting [1] and 0.0275 ± 0.0061 under setting [2].

On to UGGACCUACAGCUUGCAUAGUUUUUACUUA, for which the “pre-steady-state target cleavage rate” value by setting is: under setting [1], 0.0927 ± 0.013; under setting [2], 0.0125 ± 0.0027.

UCCUGGAUGAGCUUGGAUAGUAUUUACUUA: the “pre-steady-state target cleavage rate” value under setting [2] is 0.00357 ± 0.0031.

On to UGGACCUACAGCUACCAUAGUAUUUAGUUA, for which the “pre-steady-state target cleavage rate” value worked out at 0.493 ± 0.043 under setting [1] and 0.00241 ± 0.0021 under setting [2].

UCCUGGAUCAGCUUGGAUAGUAUUUAGUUA: the “pre-steady-state target cleavage rate” value was determined as 0.775 ± 0.064 under setting [1] and 0.0476 ± 0.0092 under setting [2].

With UGGACGUACAGCUUGGAUAGUAUUUAGUUA, the “pre-steady-state target cleavage rate” value came out at 1.4 ± 0.054 under setting [1] and 0.0597 ± 0.01 under setting [2].
